In experiment [1] the test system is Klebsiella pneumoniae. Conditions: Concentration 20 uM; ASSAY_TEST Inhibition of Bacterial Growth; detection method Absorption (OD600); MEDIA CAMHB; plate type 384well; NBS; CORNING #3640; time 18 hr.
Experiment [2] concerns Candida albicans. As to conditions: 20 µM.
In experiment [3] the test system is Cryptococcus neoformans. As to conditions: Concentration 20 uM; ASSAY_TEST Inhibition of Fungal Growth; detection method Resazurin; Absorption (OD600-OD570); plate type 384well; NBS; CORNING #3640. In general terms: Alamar Blue is a resazurin reagent that responds to reducing activity.

SMILES strings stand for the structures. Entries with a potency or affinity are not part of this list.

The term Inhibition denotes the drop in the measured response relative to a control, in per cent. In the case of `COc1cc2nc(N(C)CCCNC(=O)C3CCCO3)nc(N)c2cc1OC` (centres undefined) [ALFUZOSIN], the Inhibition in experiment [1] was -2.08%; in experiment [2], -0.8%; in experiment [3], -5.01%.

For `COc1ccc2c(c1)c(CC(=O)O)c(C)n2C(=O)c1ccc(Cl)cc1.O`, the Inhibition in experiment [1] came to 8.34%; in experiment [2], 3.53%; in experiment [3], 1.93%.

Regarding `CN(CCOc1ccc(CC2SC(=O)NC2=O)cc1)c1ccccn1.O=C(O)/C=C\C(=O)O` (centres undefined) [ROSIGLITAZONE MALEATE], the Inhibition in experiment [1] is 9.63%; in experiment [2] it was 0.75%; in experiment [3] it was -9.6%.

Take `Nc1nc(=O)c2nc(CNc3ccc(C(=O)N[C@@H](CCC(=O)O)C(=O)O)cc3)cnc2[nH]1` [FOLIC ACID]: the Inhibition in experiment [1] is 12.05%; in experiment [2], 1.12%; in experiment [3] it was -7.28%.

Consider `CC(=O)S[C@@H]1CC2=CC(=O)CC[C@]2(C)[C@H]2CC[C@@]3(C)[C@@H](CC[C@@]34CCC(=O)O4)[C@H]12` [SPIRONOLACTONE], for which the values for the Inhibition in experiment [1], in experiment [2] and in experiment [3] were 18.33%, 1.56% and -2.8%, respectively.

Regarding `NS(=O)(=O)c1cc2c(cc1C(F)(F)F)NC(Cc1ccccc1)NS2(=O)=O` (centres undefined) [BENDROFLUMETHIAZIDE], the Inhibition was 6.67% in experiment [1], 3.76% in experiment [2] and -1.07% in experiment [3].

For `CCCCN1CCCC1CNC(=O)c1cc(C#N)c2ccccc2c1OC` (centres undefined) [NAFADOTRIDE], the Inhibition was 16.43% in experiment [1], 4.38% in experiment [2] and -22.16% in experiment [3].

For `Cc1cccc(C)c1NC(=O)C1CCCCN1C.Cl` (centres undefined) [MEPIVACAINE HYDROCHLORIDE], the Inhibition in experiment [1] was 9.49%; in experiment [2] it was -0.43%; in experiment [3], -0.84%.

Values taken from ChEMBL document CHEMBL4513141, “CO-ADD screening of NIH (USA) - Clinical Collection” (2021).
